Assay [1] deals with Glucocorticoid receptor (Homo sapiens) (UniProt P04150). In words: qHTS assay for small molecule agonists of glucocorticoid receptor signaling (AID 588532; active = well fitted curve in the direction sought with a large enough effect in the signal ratio, with a control signal flat; the % refers to the signal ratio;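 note: 100% = dexamethasone at 0.1 µM and 0% = DMSO only wells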). To be noted: HeLa MMTV-bla, beta-lactamase ratio, agonist, 18 h; stronger effect = higher value; percent of dexamethasone control, DMSO zero. The method in brief: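 MMTV-bla HeLa, beta-lactamase reporter; medium with 1% charcoal/dextran-stripped FBS; cpds up to 92 uM, 18 h, 37 C; CCF4 readout 460/530 nm; Hill fit → EC50, efficacy vs 0.1 uM dexamethasone = 100%.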
Sequence of Glucocorticoid receptor (Homo sapiens) (P04150 whole entry, looked up): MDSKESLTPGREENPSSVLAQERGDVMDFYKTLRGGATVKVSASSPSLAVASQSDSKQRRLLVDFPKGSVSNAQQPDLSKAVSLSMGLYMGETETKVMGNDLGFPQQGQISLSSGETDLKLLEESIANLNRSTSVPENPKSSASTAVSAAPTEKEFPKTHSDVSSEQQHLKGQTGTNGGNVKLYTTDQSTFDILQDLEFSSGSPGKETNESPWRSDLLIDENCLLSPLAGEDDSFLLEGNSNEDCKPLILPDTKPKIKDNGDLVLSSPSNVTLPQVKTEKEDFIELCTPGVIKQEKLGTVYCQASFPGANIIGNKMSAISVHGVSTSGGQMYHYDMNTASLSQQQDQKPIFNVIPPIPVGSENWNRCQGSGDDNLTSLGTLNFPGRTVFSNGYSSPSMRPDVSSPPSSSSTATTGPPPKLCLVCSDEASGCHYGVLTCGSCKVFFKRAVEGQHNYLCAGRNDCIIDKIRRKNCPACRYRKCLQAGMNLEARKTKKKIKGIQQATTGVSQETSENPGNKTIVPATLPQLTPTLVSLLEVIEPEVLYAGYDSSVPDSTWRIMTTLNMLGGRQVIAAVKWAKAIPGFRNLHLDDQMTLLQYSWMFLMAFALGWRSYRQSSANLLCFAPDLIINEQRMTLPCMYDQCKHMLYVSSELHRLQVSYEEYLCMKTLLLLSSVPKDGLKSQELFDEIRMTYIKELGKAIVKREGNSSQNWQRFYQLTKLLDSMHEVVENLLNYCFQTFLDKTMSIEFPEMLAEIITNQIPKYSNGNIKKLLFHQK

The target is the same in assay [2]. In words: qHTS assay for small molecule antagonists of glucocorticoid receptor signaling (AID 588533; active = well fitted inhibition curve with a large enough effect in the signal ratio, with a control signal flat, not every such curve was filed as active; the % refers to the signal ratio;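 note: cells stimulated with 2 nM dexamethasone as agonist; % is set by controls: 0 for no effect and ±100 for the full control effect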). To be noted: HeLa MMTV-bla, GRE beta-lactamase ratio, antagonist mode, 18 h; series mostly up to 76.8 µM. The method in brief: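 Antagonist-mode qHTS: compound titrations added to GRE-bla HeLa cells, then dexamethasone 2 nM final; 18 h, 37 C. CCF4 FRET fluorescence normalized to dexamethasone and DMSO; IC50 from Hill fit.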

A short description of assay [3]: qHTS assay for small molecule antagonists of peroxisome proliferator-activated receptor delta signaling (AID 588535).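 Note: cells co-treated with a PPAR-delta agonist as stimulator during compound exposure.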 To be noted: HEK293T PPARd-UAS-bla, beta-lactamase FRET ratio, 18 h; 460 nm channel. A digest of the protocol: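 Compounds tested in titration on PPAR-delta-UAS-bla HEK293T cells grown in charcoal/dextran-stripped serum (2%); beta-lactamase activity read via CCF4 emission at 460 and 530 nm.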

Assay [4] deals with Peroxisome proliferator-activated receptor gamma (Homo sapiens) (UniProt P37231). Kind of assay: qHTS assay for small molecule agonists of peroxisome proliferator-activated receptor gamma signaling (AID 588536; active = well fitted curve in the direction sought with a large enough effect in the signal ratio, with a control signal flat, not every such curve was filed as active; the % refers to the signal ratio;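 note: 0% = DMSO basal wells and 100% = rosiglitazone at 2 µM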). To be noted: HEK293 PPARg-UAS-bla, beta-lactamase ratio, 16 h, percent of rosiglitazone response, DMSO as zero; series mostly up to 76.7 µM. The method in brief:
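Beta-lactamase reporter read-out: CCF4 fluorescence (ex 405, em 460/530 nm) after 2 h at RT. HEK293 GeneBLAzer cells were treated for 16 h at 37 C. Hill fits gave EC50 and efficacy versus 2 uM rosiglitazone (100%) and DMSO (0%).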

The target is the same in assay [5]. Kind of assay: qHTS assay for small molecule antagonists of peroxisome proliferator-activated receptor gamma signaling (AID 588537; active = well fitted inhibition curve with a large enough effect in the signal ratio, with a control signal flat, not every such curve was filed as active; the % refers to the signal ratio;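 note: reporter cells co-stimulated with 50 nM rosiglitazone agonist during compound treatment; % of control where 0% means no effect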). To be noted: HEK293 PPARg-UAS-bla, beta-lactamase ratio, antagonist mode; series mostly up to 76.8 µM. The method in brief:
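HEK293 cells, PPAR-gamma-UAS-bla, 3000/well. Pre-incubation 6-6.5 h, 37 C. Compound titration with rosiglitazone 50 nM final, 16 h. CCF4 dye, 2 h RT, dual-emission fluorescence.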

Assay [6] addresses Vitamin D3 receptor (Homo sapiens) (UniProt P11473). In words: qHTS assay for small molecule agonists of vitamin D receptor signaling (AID 588543; calls by dose curve;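 note: 0% = DMSO basal and 100% = reference agonist control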). To be noted: HEK293T VDR-UAS-bla, beta-lactamase ratio, 16 h; series mostly up to 76.8 µM. The method in brief:
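β-lactamase reporter, VDR-UAS-bla HEK293T, agonist mode. Cells plated 5 h at 37 °C, compound titration 16 h at 37 °C, CCF4 dye 2 h RT, ratio 460/530 nm. Hill fit → EC50, efficacy vs 50 nM 1α,25-(OH)2D3.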

A short description of assay [7]: qHTS assay for small molecule agonists of retinoid X receptor alpha signaling (AID 588544). To be noted: HEK293T RXRa-UAS-bla, beta-lactamase reporter, 18 h; 530 nm emission.
In assay [8] the target is Thyroid hormone receptor beta (Homo sapiens) (UniProt P10828). Kind of assay: qHTS assay for small molecule agonists of thyroid hormone receptor beta signaling (AID 588545; calls by dose curve;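 note: 0% = DMSO only and 100% = 10 nM T3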). To be noted: TR-UAS-bla GripTite HEK 293, beta-lactamase ratio, agonist mode, 18 h; series mostly up to 76.7 µM. The method in brief: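 Stimulation of a TR-driven beta-lactamase reporter was quantified in GripTite HEK 293 cells. Compound series ran for 18 hrs; curves were normalized to T3 and DMSO controls and fitted to yield EC50.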
Sequence of Thyroid hormone receptor beta (Homo sapiens) (P10828 whole entry, looked up): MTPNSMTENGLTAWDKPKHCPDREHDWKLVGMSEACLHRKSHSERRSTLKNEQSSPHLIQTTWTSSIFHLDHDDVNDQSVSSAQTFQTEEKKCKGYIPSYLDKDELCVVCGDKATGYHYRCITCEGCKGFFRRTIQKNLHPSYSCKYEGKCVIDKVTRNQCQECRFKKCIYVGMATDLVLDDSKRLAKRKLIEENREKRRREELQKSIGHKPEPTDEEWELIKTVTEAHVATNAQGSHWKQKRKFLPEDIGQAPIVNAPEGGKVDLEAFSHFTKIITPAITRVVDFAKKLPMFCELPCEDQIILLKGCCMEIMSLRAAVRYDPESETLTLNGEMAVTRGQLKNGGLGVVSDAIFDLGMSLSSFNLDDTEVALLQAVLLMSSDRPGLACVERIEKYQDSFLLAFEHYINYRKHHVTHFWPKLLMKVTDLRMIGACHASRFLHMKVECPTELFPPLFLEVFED

Assay [9] can be described thus: qHTS assay for small molecule antagonists of retinoid X receptor alpha signaling (AID 588546; active = well fitted inhibition curve with a large enough effect in the signal ratio, with a control signal flat, not every such curve was filed as active; the % refers to the signal ratio;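 note: cells stimulated with 9-cis-retinoic acid as agonist; % is set by controls: 0 for no effect and ±100 for the full control effect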). To be noted: HEK293T RXRa-UAS-bla, beta-lactamase ratio, antagonist mode; measured here: W530 green channel, cytotoxicity proxy. A digest of the protocol:
(§1)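 Beta-lactamase reporter inhibition, read as CCF4 fluorescence ratio (ex 405, em 460/530 nm) after 2 h at RT. HEK293T UAS-bla cells, 2500/well, were stimulated with 9-cis-RA at 500 or 100 nM final alongside test compound for 18 h at 37 C.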

Assay [10] concerns the target Retinoic acid receptor RXR-alpha (Homo sapiens) (UniProt P19793). Described as above. To be noted: HEK293T RXRa-UAS-bla, beta-lactamase ratio, antagonist mode. The method in brief: as §1
Assay [11] is described as follows: qHTS assay for small molecule activators of the nuclear factor-kappa B (NF-kB) signaling pathway (AID 651749; active = well fitted activation curve with a large enough effect in the signal ratio; the % refers to the signal ratio; note: % of control where 0% means no effect). To be noted: NF-kB-bla ME-180 cells, beta-lactamase FRET ratio, 16 h; activation: stronger effect = higher value. The method in brief:
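Beta-lactamase reporter expression, controlled by NF-kB response elements in ME-180 cells, was quantified fluorometrically via FRET disruption; cells at 2,000/well had been incubated with 23 nL test compound for 16 hr.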

Assay [12] in a line: qHTS assay for environmental chemicals that activate the Aryl hydrocarbon Receptor (AhR) signaling pathway (AID 651777). Note: % of control where 0% means no effect; nearly all actives have a fitted effect of over 15% in size. To be noted: 1A2-DRE human hepatoma cells, luciferase, 24 h; activation: stronger effect = higher value. A digest of the protocol:
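Induction of CYP1A2 transcription through AhR is detected by luciferase in 1A2-DRE hepatoma cells. Compounds or DMSO act for 24 hr at 37 C before a 30 min One-Glo step at room temperature.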

In assay [13] the target is Peroxisome proliferator-activated receptor alpha (Homo sapiens) (UniProt Q07869). In words: qHTS assay for small molecule agonists of the peroxisome proliferator-activated receptor alpha (PPARalpha) signaling pathway (AID 651778). Note: % of control where 0% means no effect. To be noted: PathHunter PPARalpha complementation, chemiluminescence, 6 h; max response: stronger effect = higher value. The method in brief: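 Cells plated at 2,000/well and held overnight at 37 C, 5% CO2, then compound added by pin tool for 6 hr; after PathHunter detection reagent and 60 min at room temperature, chemiluminescence from enzyme complementation was read.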
Sequence of Peroxisome proliferator-activated receptor alpha (Homo sapiens) (Q07869 whole entry, looked up): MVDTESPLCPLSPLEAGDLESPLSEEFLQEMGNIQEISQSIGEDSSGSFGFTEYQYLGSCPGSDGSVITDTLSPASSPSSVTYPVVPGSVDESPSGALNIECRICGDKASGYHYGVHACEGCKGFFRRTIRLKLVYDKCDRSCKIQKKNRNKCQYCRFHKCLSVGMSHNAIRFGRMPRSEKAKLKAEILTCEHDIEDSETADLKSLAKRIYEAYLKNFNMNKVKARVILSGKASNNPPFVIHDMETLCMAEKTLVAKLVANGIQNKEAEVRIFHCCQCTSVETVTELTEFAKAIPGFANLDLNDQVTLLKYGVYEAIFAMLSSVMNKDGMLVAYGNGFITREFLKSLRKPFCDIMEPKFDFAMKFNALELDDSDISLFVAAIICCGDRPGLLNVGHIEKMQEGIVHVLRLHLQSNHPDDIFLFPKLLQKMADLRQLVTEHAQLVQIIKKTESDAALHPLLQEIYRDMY

A short description of assay [14]: qHTS assay for small molecule agonists of the antioxidant response element (ARE) signaling pathway measured by Nrf2-dependant transcriptional activity (AID 720636; active = well fitted curve in the direction sought with a large enough effect in the repeat runs; an effect the other way counts as inactive or inconclusive;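 note: HepG2 cells with an ARE-driven luciferase reporter; % of control where 0% means no effect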). To be noted: ARE-luc HepG2, Nrf2 luciferase reporter, 16 h; series mostly up to 92.4 µM. The method in brief:
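We exposed ARE-luc HepG2 cells, seeded in assay medium with 1% dialyzed FBS and allowed 6 hr to adhere, to test compounds overnight (16 hr, 37 C) before measuring luciferase with ONE-Glo.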

A short description of assay [15]: qHTS assay for small molecule agonists of the antioxidant response element (ARE) signaling pathway measured by Nrf2-dependant transcriptional activity - cell viability counter screen (AID 720653; active = well fitted curve in the direction sought with a large enough effect in the repeat runs; an effect the other way counts as inactive or inconclusive; note: % is set by controls: 0 for no effect and ±100 for the full control effect). To be noted: ARE-bla HepG2 viability, CellTiter-Glo ATP luminescence, 16 h; max response: stronger effect = lower value. The method in brief: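 ARE-bla HepG2 cells (2,000/well) rested 5 hrs at 37C/5% CO2, then exposed to compounds in DMSO for 16 hrs. Viability was read in the same wells as intracellular ATP by luminescence, 30 min at room temperature after reagent addition.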

Assay [16] in a line: qHTS assay for cell viability of the p53RE-bla HCT-116 cell line (AID 743292). Note: % is set by controls: 0 for no effect and ±100 for the full control effect; nearly all actives have a fitted effect of over 55% in size. To be noted: p53RE-bla HCT-116 viability, ATP luminescence, 16 h; series mostly up to 95 µM. The method in brief:
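In this qHTS counter-screen, metabolically competent p53RE-bla HCT-116 cells were counted via their ATP content. Compounds were applied for 16 h at 37 C and luciferase-coupled luminescence was measured.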

For assay [17], the target named is Nuclear receptor subfamily 1 group I member 2 (Rattus norvegicus) (UniProt Q9R1A7). In words: qHTS assay for small molecule activators of the rat pregnane X receptor (rPXR) signaling pathway (AID 651751; call rule not given here; note: 0% is about no effect). To be noted: rPXR reporter cells, luciferase (One-Glo), 24 h.
Sequence of Nuclear receptor subfamily 1 group I member 2 (Rattus norvegicus) (Q9R1A7 whole entry, looked up): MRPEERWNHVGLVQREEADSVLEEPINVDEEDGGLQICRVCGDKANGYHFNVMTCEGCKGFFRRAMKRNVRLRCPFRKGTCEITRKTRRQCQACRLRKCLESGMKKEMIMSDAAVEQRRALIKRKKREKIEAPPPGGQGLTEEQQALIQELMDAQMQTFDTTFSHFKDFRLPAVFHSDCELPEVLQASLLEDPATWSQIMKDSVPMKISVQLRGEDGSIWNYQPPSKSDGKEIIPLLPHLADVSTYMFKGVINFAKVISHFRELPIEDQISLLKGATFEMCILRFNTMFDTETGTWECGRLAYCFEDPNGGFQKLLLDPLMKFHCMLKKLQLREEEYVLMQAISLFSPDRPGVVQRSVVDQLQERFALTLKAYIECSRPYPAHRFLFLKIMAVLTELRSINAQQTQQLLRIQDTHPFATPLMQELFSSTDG
A short description of assay [18]: qHTS assay for small molecule activators of the p53 signaling pathway (AID 651743; active = well fitted activation curve with a large enough effect in the signal ratio, not every such curve was filed as active; the % refers to the signal ratio; note: % of control where 0% means no effect). To be noted: HCT-116 p53RE-bla, beta-lactamase FRET ratio, 16 h; activation: stronger effect = higher value. A digest of the protocol: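 Here HCT-116 cells with an integrated p53-responsive beta-lactamase gene were incubated with compounds (16 hours, 37 C) after a 5-hour plating period; beta-lactamase activity was detected as fluorescence intensity via B/G FRET substrate.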

Assay [19] in a line: qHTS assay for small molecule activators of the human pregnane X receptor (PXR) signaling pathway (AID 720659; call rule not given here; note: 0% is about no effect). To be noted: DPX-2 HepG2 CYP3A4-luciferase, 24 h; series mostly up to 92.3 µM.
A short description of assay [20]: qHTS assay for cell viability of HEK293 cells (AID 743288). Note: % is set by controls: 0 for no effect and ±100 for the full control effect; nearly all actives have a fitted effect of over 50% in size. To be noted: ATP luminescence (CellTiter-Glo), 18 h; max response: stronger effect = lower value. A digest of the protocol:
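ATP luminescence (CellTiter-Glo) reports metabolically competent cell number after parental HEK293 cells, 2,000/well, were treated with DMSO-dissolved compounds for 18 h at 37 C; reagent incubation 30 min, room temperature.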

Several values for one entry are separate records, joined by “and”; a condition that tells them apart may be missing. Equal entries are not always repeated. Inconclusive results are not listed. Activity calls are given as the source filed them. Unless noted, calls come from the whole dose curve; as a rule, active = well fitted curve in the direction sought with a large enough effect; inconclusive = small, poorly fitted or top-dose-only effect, or another doubt; inactive = no such curve, though single readings can be large; an effect the other way counts as inactive or inconclusive.

Sequence of Vitamin D3 receptor (Homo sapiens) (P11473 whole entry, looked up): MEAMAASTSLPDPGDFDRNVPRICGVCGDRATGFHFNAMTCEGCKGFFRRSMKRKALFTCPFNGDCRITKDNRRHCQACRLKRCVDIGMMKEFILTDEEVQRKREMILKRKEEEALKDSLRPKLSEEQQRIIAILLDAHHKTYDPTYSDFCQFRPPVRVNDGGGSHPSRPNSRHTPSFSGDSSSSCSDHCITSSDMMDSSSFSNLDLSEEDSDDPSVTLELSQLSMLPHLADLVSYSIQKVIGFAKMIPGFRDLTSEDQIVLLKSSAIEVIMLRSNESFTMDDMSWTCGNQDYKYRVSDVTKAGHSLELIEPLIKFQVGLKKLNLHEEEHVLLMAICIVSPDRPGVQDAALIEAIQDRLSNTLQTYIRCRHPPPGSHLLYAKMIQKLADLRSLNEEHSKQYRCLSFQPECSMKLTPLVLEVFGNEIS
Sequence of Retinoic acid receptor RXR-alpha (Homo sapiens) (P19793 whole entry, looked up): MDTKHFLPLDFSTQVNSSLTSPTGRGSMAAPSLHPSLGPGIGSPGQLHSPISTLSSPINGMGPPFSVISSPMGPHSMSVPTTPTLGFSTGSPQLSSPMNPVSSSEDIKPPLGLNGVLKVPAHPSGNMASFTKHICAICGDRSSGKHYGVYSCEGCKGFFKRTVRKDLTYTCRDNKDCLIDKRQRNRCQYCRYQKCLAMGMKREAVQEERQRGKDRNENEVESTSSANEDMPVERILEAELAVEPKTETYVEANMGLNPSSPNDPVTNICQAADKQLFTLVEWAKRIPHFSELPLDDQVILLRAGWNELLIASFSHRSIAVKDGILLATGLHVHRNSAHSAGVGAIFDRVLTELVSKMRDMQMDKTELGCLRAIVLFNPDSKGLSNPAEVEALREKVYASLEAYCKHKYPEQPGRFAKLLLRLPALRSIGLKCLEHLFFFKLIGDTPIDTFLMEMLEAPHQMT
Sequence of Peroxisome proliferator-activated receptor gamma (Homo sapiens) (P37231 whole entry, looked up): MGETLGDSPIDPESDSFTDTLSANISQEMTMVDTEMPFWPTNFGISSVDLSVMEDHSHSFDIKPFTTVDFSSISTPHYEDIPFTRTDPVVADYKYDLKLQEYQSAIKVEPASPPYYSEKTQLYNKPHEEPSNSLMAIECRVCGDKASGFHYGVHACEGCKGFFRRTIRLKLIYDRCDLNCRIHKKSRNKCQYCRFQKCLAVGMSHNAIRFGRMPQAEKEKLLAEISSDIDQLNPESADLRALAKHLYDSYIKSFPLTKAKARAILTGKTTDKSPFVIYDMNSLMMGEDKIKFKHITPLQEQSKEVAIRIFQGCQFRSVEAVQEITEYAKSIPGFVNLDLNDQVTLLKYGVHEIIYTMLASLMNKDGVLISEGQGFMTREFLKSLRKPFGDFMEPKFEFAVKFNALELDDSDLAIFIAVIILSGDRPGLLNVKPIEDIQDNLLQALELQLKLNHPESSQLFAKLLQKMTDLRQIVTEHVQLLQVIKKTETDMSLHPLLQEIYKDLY

In the case of `CCCCCCCC/C=C\CCCCCCCCO`, the results for the activation in assay [1], in assay [11] and in assay [12] were -0.954% (inactive), -1.39% (inactive) and 0.617% (inactive), respectively. The Potency result in [2], in assay [5], in assay [8], in assay [14] and in [16] was “inactive” in each case. The max response in assay [3] is 8.68%; in [7], -18.5%; in assay [9], 0.0391%; in assay [10] it was 6.68% (inactive); in assay [13] it was 8.71% (inactive); in assay [15], -1.08% (inactive). In addition, in [17], the max response was -0.215% (inactive). The result in [4] and in assay [6] was inactive.

As to `CC(C)Nc1nc(N)nc(Cl)n1`, the activation is -6.58% (inactive) and -7.33% (inactive) in [1]; -1.43% (inactive) and -0.514% (inactive) in assay [18]; 0.272% (inactive) and 0.556% (inactive) in [11]; 1.51% (inactive) and -1.55% (inactive) in [12]. For the same molecule, the Potency result in assay [2], in assay [5], in assay [8] and in [16] was “inactive” each time. The max response in assay [3] was 2.88% and -10.4%; in assay [7] it was 2.38% and -17.2%; in assay [9] it was -2.6% and -6.07%; in assay [10], -9.99% (inactive) and -17.3% (inactive); in assay [13], -0.394% (inactive) and -2.37% (inactive); in [15] it was -6.9% (inactive) and -10.3% (inactive). The max response in [17] was 4.66% (inactive) and -2.32% (inactive). The result in assay [4], in [6] and in assay [19] was inactive.

On to `c1ccc2c(c1)ccc1c3ccccc3ccc21`, for which the max response is 1.74% in [3]; -11.3% in assay [7]; -22.1% in [9]; -7.12% (inactive) in assay [10]; -3.59% (inactive) in [13]; -24.7% (inactive) in assay [15]. Besides, the max response in assay [20] was -7.41% (inactive). For the same molecule, the result in assay [4] and in [6] was inactive. Besides, the Potency entry in [5], in [8] and in assay [16] was “inactive” in each case. Also, the activation is 0.403% (inactive) in assay [18] and -0.747% (inactive) in [11].

Consider `O=C(c1ccccc1)c1ccc(O)c(O)c1O`, for which the activation was -16.3% (inactive) in assay [1], -1.01% (inactive) in [18] and 3.3% (inactive) in assay [12]. In addition, the Potency entry in assay [2], in [8], in assay [14] and in assay [16] was “inactive” in each case. Besides, the max response in assay [3] is 45.6%; in [7] it was 27%; in assay [9], -6.52%; in assay [10], -13.1% (inactive); in [13], -4.07% (inactive); in assay [15] it was -9.24% (inactive). In addition, the figures for the max response in [20] and in assay [17] were -12.1% (inactive) and -0.206% (inactive), respectively. Also, the result in assay [6] and in [19] was inactive.

These data come from PubChem BioAssay (NCATS).
